Bioassay records from PubChem.
This is a sample that favours compounds with a hit; in the whole collection about 9% have one here.
G9a inh: qHTS Assay for Inhibitors of Histone Lysine Methyltransferase G9a; Histone-lysine N-methyltransferase EHMT2 (Homo sapiens), Q96KQ7; G9a H3K9 monomethylation, AlphaScreen, 2 h; Potency, µM (highest dose often 102 µM), without a hit: at the highest dose activity, negative = inhibition, hits mostly inhibitors; 350,000 compounds, 8.8% hits; AID 504332, 2011; also: % is scaled to controls: 0 for no effect and ±100 for the full control effect; nearly all actives have a fitted effect of over 75% in size
Target sequence (Q96KQ7 913-1193 limits assumed): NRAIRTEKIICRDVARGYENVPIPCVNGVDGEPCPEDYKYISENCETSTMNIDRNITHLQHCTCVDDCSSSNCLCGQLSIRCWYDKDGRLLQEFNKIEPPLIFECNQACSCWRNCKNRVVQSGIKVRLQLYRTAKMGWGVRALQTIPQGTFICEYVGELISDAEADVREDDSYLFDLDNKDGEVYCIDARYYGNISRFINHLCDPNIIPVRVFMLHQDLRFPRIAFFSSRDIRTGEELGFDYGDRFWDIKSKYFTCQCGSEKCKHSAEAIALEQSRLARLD
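Quantitative HTS format: methyltransferase activity on a biotin-tagged H3K9 peptide is measured by AlphaScreen, using a rabbit anti-monomethyl-H3K9 antibody with streptavidin donor and anti-IgG acceptor beads. Final levels are 20 nM enzyme, 500 nM peptide, 20 uM SAM; 2 h RT.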
12-LOX inh: Primary qHTS assay for inhibitors of human arachidonate 12S-lipoxygenase (ALOX12): Round 2; purified 12hLO, xylenol orange hydroperoxide absorbance; Potency, µM (doses to about 108 µM), inactives show at the top dose activity change, negative = inhibition, actives largely listed as inhibitors; 580,000 compounds, 1.1% hits; also: % is scaled to controls: 0 for no effect and ±100 for the full control effect
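Purified human 12hLO (150 nM final) in 25 mM Hepes, 0.01% Triton X-100, pH 7.0 was preincubated 15 min at room temperature with compound. Then 40 uM arachidonic acid was added, 30 min. Hydroperoxide was read by Fe-XO absorbance ratio 573/405 nm.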
PLK1 PBD block: qHTS for Inhibitors of PLK1-PDB (polo-like kinase 1 - polo-box domain): Primary Screen. Serine/threonine-protein kinase PLK1 (Homo sapiens), P53350. Plk1 PBD binding of FITC phosphopeptide, fluorescence polarization. Potency, µM, for inactives: max response, negative = inhibition, most hits filed as inhibitors. 360,000 compounds, 2.8% hits; also: series mostly up to about 57 µM; % is scaled to controls: 0 for no effect and ±100 for the full control effect; nearly all actives have a fitted effect of over 65% in size
HP1b binding inh: HTS for Inhibitors of HP1-beta Chromodomain Interactions with Methylated Histone Tails | Chromobox protein homolog 1 (Homo sapiens), P83916 | AlphaScreen HP1-beta / biotin-H3K9me3 peptide binding | Potency, µM (doses to about 114 µM), for the others: at the highest dose activity change, negative = inhibition, actives largely listed as inhibitors | 390,000 compounds, 0.56% hits | AID 540317, 2011; also: nearly all actives have a fitted effect of over 70% in size
Target sequence (P83916 whole entry, looked up): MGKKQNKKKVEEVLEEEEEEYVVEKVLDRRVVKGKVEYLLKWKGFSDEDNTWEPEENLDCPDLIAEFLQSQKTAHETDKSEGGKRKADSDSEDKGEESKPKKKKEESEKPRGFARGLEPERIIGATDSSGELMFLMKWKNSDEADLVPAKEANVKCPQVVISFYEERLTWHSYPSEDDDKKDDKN
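Compound inhibition of the preformed complex between 50 nM HP1-beta and 50 nM biotinylated H3K9me3 peptide was read by AlphaScreen. Buffer was PBS pH 7.4 with 0.01% Tween-20. Incubations ran 30 min at room temperature, with 10 ug/mL donor/acceptor beads.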
BAZ2B inh: qHTS Assay for Inhibitors of BAZ2B; Bromodomain adjacent to zinc finger domain protein 2B (Homo sapiens), Q9UIF8; AlphaScreen BAZ2B-H3K14Ac peptide displacement; Potency, µM (doses to about 114 µM), for inactives: at the highest dose activity change, negative = inhibition, hits mostly inhibitors; 360,000 compounds, 4.4% hits; AID 504333, 2011; also: % is scaled to controls: 0 for no effect and ±100 for the full control effect; nearly all actives have a fitted effect of over 60% in size
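Complex of BAZ2B and biotin-H3K14Ac (50 nM apiece) forms over 30 min at RT, then faces library compounds up to 110 uM for another 30 min; AlphaScreen beads added, 20 min dark incubation, luminescence read.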
JMJD2A Tudor: qHTS Assay for Inhibitors of JMJD2A-Tudor Domain. Lysine-specific demethylase 4A (Homo sapiens), O75164. AlphaScreen JMJD2A-Tudor / H3K4me3 peptide binding. Potency, µM (series often up to 114 µM), for inactives: top-dose activity change, negative = inhibition, actives largely listed as inhibitors. 390,000 compounds, 4.4% hits; also: % is scaled to controls: 0 for no effect and ±100 for the full control effect; nearly all actives have a fitted effect of over 50% in size
Active calls of the source: *; i = inactive; u = inconclusive; x = not tested or not shown; ! = not active in a repeat; [ ] = remark or other dose. Calls follow the shape of the dose curve; as a rule, active = well fitted curve in the direction sought with a large enough effect; inconclusive = small, poorly fitted or top-dose-only effect, or another doubt; inactive = no such curve, though single readings can be large; an effect the other way counts as inactive or inconclusive. Potency is read from the fitted curve at half-maximal effect.

SMILES	G9a inh	12-LOX inh	PLK1 PBD block	HP1b binding inh	BAZ2B inh	JMJD2A Tudor
Cc1noc(C2CC3(CCN(C(=O)Cc4cccc(F)c4)CC3)CN2C)n1 (centres undefined)	x	-2%	x	x	x	x
O=C(CNC(=O)c1ccc(Br)o1)Nc1ncccc1O	28µM*	3%	-9%	3%	79µM*	u
Cc1ccc2c(c1)N(C(=O)CCC(=O)N1CCN(c3ccccn3)CC1)CC(C)O2 (centres undefined)	21%	2%	-10%	33%	4%	-9%
[O-]/C(=C(\C(=S)Nc1cccc2ccccc12)[n+]1cccc(CO)c1)c1ccc(Cl)s1	40µM*	u	-11%	-26%	32µM*	u
CCOC(=O)c1sc(NC(=O)c2ccc(OC(C)=O)cc2)nc1C	0%	-3%	-6%	22%	-18%	0%
CCOCc1[nH]c(=S)[nH]c(=O)c1Cc1ccc(OCC(C)C)cc1	-41%	u	24µM*	-16%	-1%	50µM*
Cc1cccc(-c2noc(CN(C(=O)c3ccc(C)c(C)c3)C(C)C)n2)c1	31%[59 µM]	-5%	x	74%	34%[57.1 µM]	18%
COc1cccc(C2C(=O)N(C3CCCCC3)CC(=O)N2CCc2ccc(OC)c(OC)c2)c1 (centres undefined)	2%[59 µM]	-23%	x	16%	4%	-10%
COCc1cc(C)nc(N/N=C/c2ccc(-c3ccc(Cl)cc3[N+](=O)[O-])o2)c1C#N	40µM*	-28%	-6%	-5%	u	-34%
CCOc1ccc(C(=S)N2CCCC2)cc1OCC	10µM*	u	u	-10%	6%	-6%
O=C(O)C1CC=CCC1C(=O)Nc1ccc(F)c(F)c1 (centres undefined)	26%[59 µM]	-7%	0%	28%	9%	-3%
Cc1sc2ncnc(SCc3ccc(C(=O)O)cc3)c2c1C	45µM*	-13%	u	49%	-15%	-7%
O=C(COc1ccccc1Cl)NC1CCCN(c2ncccn2)C1 (centres undefined)	x	-29%	x	x	x	x
O=C(Cn1c(SCC(=O)NC2CCCC2)nnc1-c1ccncc1)Nc1ccc2c(c1)OCO2	-1%	0%	1%	19%	4%	-18%
COc1ccc(C2C(C(C)=O)=C(O)C(=O)N2CCCn2ccnc2)cc1 (centres undefined)	-1%[0.0925 µM]	u	-6%	14%	u	89µM*
O=S(=O)(c1cccc(Cl)c1)N1CN(CC2CCCO2)c2nc3ccccc3nc21 (centres undefined)	x	u	-13%	18%	u	-29%
Cc1nnc2ccc(SCC(=O)Nc3ccccc3)nn12	x	6%	x	x	x	x
O=C(Nc1ccccc1C(=O)O)c1cccc(NS(=O)(=O)c2ccc(Br)cc2)c1	x	40µM*	42µM*	23%	-3%	-11%
CCCn1c(CCC(=O)O)ccc1-c1cccs1	u	u	-9%	16%	u	-26%
Cc1nc2c3ccccc3nc(NNC(=O)CCC(=O)N3CCC(C)CC3)n2n1	79µM*	21%	-1%	5%[57 µM]	-21%	-21%
O=C(CSc1ccc2nnc(-c3ccc(F)cc3)n2n1)NCC1CCCO1 (centres undefined)	20µM*	x	-29%	13%	3%	-30%
CC(C)(C)n1cnc2cc(NS(=O)(=O)c3ccccc3)ccc21	-39%[12.7 µM]	-18%	-6%	37%	8%	-16%
O=C(Nc1cccc(S(=O)(=O)N2CCCCC2)c1)Nc1ccc(Cl)cc1Cl	21%[59 µM]	-13%	-6%	34%	-13%	-25%
COc1ccc(C2=NS(=O)(=O)N(C)C(C(=O)NC(C)c3ccccc3)=C2)cc1OC (centres undefined)	-8%[59 µM]	345%	-7%	37%	10%	-27%
S=c1[nH]nc(-c2ccc(Cl)cc2)n1/N=C/c1ccco1	0.89µM*	u	-23%	-4%	-26%	40µM*
SMILES	G9a inh	12-LOX inh	PLK1 PBD block	HP1b binding inh	BAZ2B inh	JMJD2A Tudor
NC(=O)c1nnn(-c2ccc([N+](=O)[O-])cc2)c1-c1ccccc1	x	4%	-8%	-21%	-3%	-28%
CCOC(=O)c1[nH]cnc1C(=O)Nc1cccc(OC)c1	28µM*!	-1%	-12%	29%	u	u
CCOc1ccc(C(C)(N)C(=O)O)cc1 (centres undefined)	u	-11%	-3%	6%	-38%	3.5µM*
N/C(=N\OC(=O)c1ccc2c(c1)OCO2)c1ccc(Cl)cc1	4%[12.7 µM]	9%	-5%	13%	2%	-5%
Cc1cccc(CNS(=O)(=O)c2ccc(-c3ccc(=O)[nH]n3)s2)c1	16%	8%	24µM*	3%	-17%	u
C/C=C/c1ccc(OCCOCCNCc2ccccc2)c(OC)c1	7.9µM*	u	2%	-12%	50µM*	28µM*
O=[N+]([O-])c1cc(/C=N\Nc2nc(-c3ccccc3)cs2)ccc1O	11µM*	-28%	u	u	13µM*	u
CC(=O)Nc1cccc(NC(=O)Nc2cccc3ccccc23)c1	x	i	-12%	14%	0%	-1%
CCN(CCC(=O)Nc1cc(OC)cc(OC)c1)Cc1ccccc1	45µM*	-19%	-1%	30%	10%	-11%[57.1 µM]
CCc1n[nH]c(=S)n1/N=C/c1cc(OC)cc([N+](=O)[O-])c1O	7.9µM*	u	u	u	14%	5µM*
COc1cc(NC(=O)CCN2CCN(Cc3ccccc3)CC2)cc(OC)c1	-3%[59 µM]	7%	0%	13%	-31%	-5%
CC1(C(=O)NS(=O)(=O)c2cccc(F)c2)CCN1C(=O)c1ccccc1CCc1ccccc1 (centres undefined)	x	7.1µM*	1%	x	x	x
